According to the supplement of paper PMC11732987, “Enantioselective OTUD7B fragment discovery through chemoproteomics screening and high-throughput optimisation” (Communications Chemistry, 2025):
A number with no mark means an inactive call.

Compound: ClCC(=O)N1CCCC1=O
Assay: log2 ratio of Biotin-Ahx-Ub-VS probe labelling (fragment/DMSO); higher = less target engagement (more negative = stronger competition), active = hit call of the paper (q ≤ 0.05, log2 ratio ≤ -1)
Settings: compound concentration: 200 uM; treatment time: 3 h
Method: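 Competitive ABPP in HEK293T cell lysate. Lysates were treated with each chloroacetamide fragment at 200 µM for 3 h, then with Biotin-Ahx-Ub-VS (0.5 µM, 1 h), NeutrAvidin-enriched and analysed by diaPASEF LC-MS/MS. Protein LFQ was median-normalised; average log2 ratio is fragment/DMSO from an unpaired t-test (n=3 treated, n=44 DMSO). Hits: q ≤ 0.05, log2 ratio ≤ -1, unique peptides ≥ 2.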

Sequence of UniProt Q9Y4E8 (Q9Y4E8 whole entry): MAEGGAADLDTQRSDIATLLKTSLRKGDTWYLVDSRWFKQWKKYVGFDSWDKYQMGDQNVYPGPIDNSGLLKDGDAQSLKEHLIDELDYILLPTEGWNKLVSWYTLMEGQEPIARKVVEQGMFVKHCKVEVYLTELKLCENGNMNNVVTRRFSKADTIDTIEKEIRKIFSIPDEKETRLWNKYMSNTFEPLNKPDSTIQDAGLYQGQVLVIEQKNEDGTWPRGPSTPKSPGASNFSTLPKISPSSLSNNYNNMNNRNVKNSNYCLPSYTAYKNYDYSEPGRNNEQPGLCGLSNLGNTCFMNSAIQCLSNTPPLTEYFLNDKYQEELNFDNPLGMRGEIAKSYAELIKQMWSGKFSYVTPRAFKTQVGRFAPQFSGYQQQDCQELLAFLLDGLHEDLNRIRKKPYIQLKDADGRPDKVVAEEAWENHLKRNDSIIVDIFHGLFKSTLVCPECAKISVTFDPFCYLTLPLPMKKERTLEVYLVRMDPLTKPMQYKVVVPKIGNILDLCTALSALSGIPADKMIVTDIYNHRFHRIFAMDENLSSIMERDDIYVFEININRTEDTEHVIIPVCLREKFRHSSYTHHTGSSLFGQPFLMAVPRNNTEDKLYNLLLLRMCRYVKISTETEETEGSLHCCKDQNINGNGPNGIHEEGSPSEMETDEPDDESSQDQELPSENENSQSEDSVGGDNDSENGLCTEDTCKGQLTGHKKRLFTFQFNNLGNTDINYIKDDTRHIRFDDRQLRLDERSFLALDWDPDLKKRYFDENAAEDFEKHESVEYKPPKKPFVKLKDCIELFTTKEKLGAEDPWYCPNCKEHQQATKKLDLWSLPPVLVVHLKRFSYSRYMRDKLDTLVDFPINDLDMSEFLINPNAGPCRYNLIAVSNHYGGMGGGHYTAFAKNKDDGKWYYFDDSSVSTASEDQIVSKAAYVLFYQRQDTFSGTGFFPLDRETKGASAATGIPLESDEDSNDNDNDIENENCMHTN
Sequence of UniProt Q92560 (Q92560 whole entry): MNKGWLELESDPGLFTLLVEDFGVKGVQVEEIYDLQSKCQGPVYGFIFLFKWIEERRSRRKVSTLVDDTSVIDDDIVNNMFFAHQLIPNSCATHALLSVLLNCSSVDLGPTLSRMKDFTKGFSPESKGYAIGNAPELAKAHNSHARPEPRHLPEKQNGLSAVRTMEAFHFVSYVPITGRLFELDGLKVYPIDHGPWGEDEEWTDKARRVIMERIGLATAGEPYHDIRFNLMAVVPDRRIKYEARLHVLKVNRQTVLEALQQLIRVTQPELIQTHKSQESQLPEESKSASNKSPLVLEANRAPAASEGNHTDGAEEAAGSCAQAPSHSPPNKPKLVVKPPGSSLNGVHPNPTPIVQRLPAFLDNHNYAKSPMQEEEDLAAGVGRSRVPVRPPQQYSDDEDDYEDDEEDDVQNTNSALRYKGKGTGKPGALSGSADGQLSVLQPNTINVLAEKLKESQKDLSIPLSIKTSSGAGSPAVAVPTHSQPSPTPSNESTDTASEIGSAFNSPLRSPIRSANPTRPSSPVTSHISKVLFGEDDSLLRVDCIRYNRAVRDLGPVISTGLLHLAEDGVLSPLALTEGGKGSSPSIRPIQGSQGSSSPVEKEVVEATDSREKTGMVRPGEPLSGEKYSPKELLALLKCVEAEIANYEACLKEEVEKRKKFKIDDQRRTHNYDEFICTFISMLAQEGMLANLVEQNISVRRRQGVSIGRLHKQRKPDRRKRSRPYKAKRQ
Sequence of UniProt Q14694 (Q14694 whole entry): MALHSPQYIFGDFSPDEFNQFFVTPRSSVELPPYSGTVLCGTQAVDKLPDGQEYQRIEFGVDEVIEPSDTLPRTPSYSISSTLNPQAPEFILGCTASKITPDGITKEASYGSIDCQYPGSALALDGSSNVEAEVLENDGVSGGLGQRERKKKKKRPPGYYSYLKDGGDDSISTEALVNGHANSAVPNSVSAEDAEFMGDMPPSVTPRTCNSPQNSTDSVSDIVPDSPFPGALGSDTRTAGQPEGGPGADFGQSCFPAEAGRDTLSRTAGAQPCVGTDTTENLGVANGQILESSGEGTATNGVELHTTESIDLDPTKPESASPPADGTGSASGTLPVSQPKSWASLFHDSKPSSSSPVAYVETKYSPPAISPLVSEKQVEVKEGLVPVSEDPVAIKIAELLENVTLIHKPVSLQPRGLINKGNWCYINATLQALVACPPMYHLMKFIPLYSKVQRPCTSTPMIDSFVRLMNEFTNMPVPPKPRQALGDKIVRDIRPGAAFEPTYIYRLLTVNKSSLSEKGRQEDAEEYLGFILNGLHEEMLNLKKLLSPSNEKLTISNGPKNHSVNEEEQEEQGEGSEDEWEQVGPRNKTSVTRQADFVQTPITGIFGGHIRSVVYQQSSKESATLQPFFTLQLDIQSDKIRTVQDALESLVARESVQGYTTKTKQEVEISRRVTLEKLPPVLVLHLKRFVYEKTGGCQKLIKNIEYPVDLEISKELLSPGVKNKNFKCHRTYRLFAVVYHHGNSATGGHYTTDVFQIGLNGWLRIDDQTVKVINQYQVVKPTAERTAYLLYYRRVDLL
Sequence of UniProt Q70EL1 (Q70EL1 whole entry): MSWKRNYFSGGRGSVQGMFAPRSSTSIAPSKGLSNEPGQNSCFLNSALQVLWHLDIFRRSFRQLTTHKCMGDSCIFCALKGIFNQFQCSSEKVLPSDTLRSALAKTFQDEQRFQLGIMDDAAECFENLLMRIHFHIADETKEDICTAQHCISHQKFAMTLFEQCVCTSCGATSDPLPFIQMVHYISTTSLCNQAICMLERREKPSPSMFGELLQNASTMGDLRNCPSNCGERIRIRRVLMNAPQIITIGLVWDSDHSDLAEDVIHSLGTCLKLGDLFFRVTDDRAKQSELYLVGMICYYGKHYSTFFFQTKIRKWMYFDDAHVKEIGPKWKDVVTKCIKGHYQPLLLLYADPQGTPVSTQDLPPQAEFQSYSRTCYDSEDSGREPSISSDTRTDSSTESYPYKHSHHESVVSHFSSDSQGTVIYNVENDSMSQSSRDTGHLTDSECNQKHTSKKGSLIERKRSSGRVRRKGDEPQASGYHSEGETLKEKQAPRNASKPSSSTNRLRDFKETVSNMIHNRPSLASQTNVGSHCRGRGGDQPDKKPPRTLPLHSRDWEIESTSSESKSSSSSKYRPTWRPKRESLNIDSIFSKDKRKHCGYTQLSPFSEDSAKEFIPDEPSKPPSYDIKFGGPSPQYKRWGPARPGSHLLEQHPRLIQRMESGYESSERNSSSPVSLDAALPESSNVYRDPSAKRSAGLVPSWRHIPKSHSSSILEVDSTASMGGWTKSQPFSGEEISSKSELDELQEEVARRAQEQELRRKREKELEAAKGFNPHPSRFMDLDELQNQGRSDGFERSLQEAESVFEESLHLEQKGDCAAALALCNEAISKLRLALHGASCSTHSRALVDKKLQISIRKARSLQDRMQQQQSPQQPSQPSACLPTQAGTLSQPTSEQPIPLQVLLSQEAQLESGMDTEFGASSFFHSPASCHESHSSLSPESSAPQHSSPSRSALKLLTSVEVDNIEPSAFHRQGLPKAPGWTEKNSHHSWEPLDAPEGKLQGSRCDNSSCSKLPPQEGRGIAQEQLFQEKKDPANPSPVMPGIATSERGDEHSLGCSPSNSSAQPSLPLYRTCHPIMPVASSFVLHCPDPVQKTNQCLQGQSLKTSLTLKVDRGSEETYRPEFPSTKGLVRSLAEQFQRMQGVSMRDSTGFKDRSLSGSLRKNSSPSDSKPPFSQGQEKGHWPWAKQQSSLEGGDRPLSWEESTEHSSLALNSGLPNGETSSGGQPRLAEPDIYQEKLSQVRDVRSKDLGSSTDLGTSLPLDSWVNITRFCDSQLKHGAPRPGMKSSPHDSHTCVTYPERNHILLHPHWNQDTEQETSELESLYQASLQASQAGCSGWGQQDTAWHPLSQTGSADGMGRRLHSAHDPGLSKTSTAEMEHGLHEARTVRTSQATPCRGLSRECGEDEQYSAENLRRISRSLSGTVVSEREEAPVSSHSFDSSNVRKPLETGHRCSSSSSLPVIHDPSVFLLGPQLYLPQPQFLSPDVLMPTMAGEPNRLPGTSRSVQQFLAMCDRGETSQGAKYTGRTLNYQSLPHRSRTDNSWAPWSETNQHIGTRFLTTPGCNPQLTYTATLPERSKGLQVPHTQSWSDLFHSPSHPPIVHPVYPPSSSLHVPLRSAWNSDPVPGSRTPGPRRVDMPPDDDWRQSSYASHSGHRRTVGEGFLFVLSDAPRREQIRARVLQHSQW
Sequence of UniProt P62068 (P62068 whole entry): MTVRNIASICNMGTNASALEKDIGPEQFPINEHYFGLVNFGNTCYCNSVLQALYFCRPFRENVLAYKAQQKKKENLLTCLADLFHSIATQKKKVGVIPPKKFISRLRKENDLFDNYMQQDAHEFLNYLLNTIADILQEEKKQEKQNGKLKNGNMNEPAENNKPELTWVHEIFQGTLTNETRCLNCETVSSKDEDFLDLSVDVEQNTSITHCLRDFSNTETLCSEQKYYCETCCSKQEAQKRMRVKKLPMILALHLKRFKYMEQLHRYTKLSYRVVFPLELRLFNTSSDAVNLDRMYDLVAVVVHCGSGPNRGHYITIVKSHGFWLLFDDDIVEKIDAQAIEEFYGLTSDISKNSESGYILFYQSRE
Sequence of UniProt P51665 (P51665 whole entry): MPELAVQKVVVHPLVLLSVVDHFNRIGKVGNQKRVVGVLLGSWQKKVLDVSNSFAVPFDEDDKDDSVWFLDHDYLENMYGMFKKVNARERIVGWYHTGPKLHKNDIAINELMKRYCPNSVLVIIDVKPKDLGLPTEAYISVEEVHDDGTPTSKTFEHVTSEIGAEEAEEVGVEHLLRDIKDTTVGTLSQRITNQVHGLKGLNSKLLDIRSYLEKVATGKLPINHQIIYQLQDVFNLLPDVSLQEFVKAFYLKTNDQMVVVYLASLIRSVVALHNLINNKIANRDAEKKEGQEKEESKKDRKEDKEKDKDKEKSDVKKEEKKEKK

UCHL1 (UniProt P09936) was tested. Which “log2 ratio of Biotin-Ahx-Ub-VS probe labelling” value (“log2 ratio” below) did it give?
Its value is -0.746.

USP46 (UniProt P62068) was tested. Which “log2 ratio” value did it give?
Its value is -0.141.

For USP10 (UniProt Q14694), which “log2 ratio” value is on record?
The value was -0.0833.

How did the “log2 ratio” value turn out when OTUD7B (UniProt Q6GQQ9) was run?
Its value is -0.251.

How did the “log2 ratio” value turn out when USP54 (UniProt Q70EL1) was run?
Its value is -0.396.

With USP15 (UniProt Q9Y4E8) as the target, how does the “log2 ratio” value read?
Its value is -0.378.

How did the “log2 ratio” value turn out when PSMD7 (UniProt P51665) was run?
Its value is -0.274.

With BAP1 (UniProt Q92560) as the target, how does the “log2 ratio” value read?
The value was -0.142.
